Bioassay records (PubChem BioAssay)
Most compounds without a hit are left out; they make up all but 10% or so of the library.
VP16 counter: VP16 counterscreen qHTS for inhibitors of ROR gamma transcriptional activity. Drosophila S2 Gal4-VP16 UAS-luciferase, luminescence, 20 h. Potency, µM (series often up to 53.6 µM), most hits filed as inhibitors. actives 3.5% (n = 310,000);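 note: Gal4-VP16 expression switched on by copper sulfate through the metallothionein promoter; nearly all actives have a fitted effect of over 50% in size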
RORg inh: qHTS for inhibitors of ROR gamma transcriptional activity; Drosophila S2 Gal4-RORgamma UAS-luciferase reporter, 20 h; Potency, µM (top dose mostly 53.6 µM), usual class: inhibitors; actives 5.4% (n = 310,000); AID 2551, 2010; note: nearly all actives have a fitted effect of over 60% in size
Target sequence (P51450 whole entry, looked up, the tested form may be a part): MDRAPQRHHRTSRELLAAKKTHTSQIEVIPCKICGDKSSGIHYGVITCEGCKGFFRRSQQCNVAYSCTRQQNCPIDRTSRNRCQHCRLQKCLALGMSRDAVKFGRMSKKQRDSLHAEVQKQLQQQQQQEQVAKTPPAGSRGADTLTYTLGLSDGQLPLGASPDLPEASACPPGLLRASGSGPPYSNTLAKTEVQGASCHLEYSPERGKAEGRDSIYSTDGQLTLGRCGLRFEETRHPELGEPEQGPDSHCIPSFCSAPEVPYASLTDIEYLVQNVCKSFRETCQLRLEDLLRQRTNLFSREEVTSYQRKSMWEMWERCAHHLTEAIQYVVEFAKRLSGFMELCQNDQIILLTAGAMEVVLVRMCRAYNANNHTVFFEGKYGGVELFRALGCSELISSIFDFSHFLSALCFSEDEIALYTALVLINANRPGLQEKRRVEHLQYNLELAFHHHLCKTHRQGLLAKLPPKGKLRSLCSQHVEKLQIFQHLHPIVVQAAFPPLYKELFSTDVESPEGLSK
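Luminescence from a UAS-regulated Photinus luciferase reporter in stably transfected Drosophila Schneider cells is measured; decreased signal marks ROR gamma inhibition. Fusion expression is induced by 700 uM copper sulfate for 20 hr.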
ELG1 repair inh: qHTS screen for small molecules that inhibit ELG1-dependent DNA repair in human embryonic kidney (HEK293T) cells expressing luciferase-tagged ELG1. actives 2.3% (n = 330,000). AID 504467, 2011. Potency, µM (highest dose often 46.1 µM), most hits filed as inhibitors. HEK293T ELG1-luciferase reporter, luminescence, 16 h; DNA damage induced by 5-fluorouridine; note: nearly all actives have a fitted effect of over 55% in size
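HEK293T cells expressing luciferase-tagged ELG1 (2,000/well) received 5-Fluorouridine plus compound or DMSO for 16 hr at 37 °C. Luciferase was read by ONE-Glo luminescence after 30 min at room temperature.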
MCF10A rereplic: A quantitative high throughput screen for small molecules that induce DNA re-replication in MCF 10a normal breast cells | actives 2.9% (n = 350,000) | Potency, µM (highest dose often 46.1 µM), actives largely listed as activators | MCF 10A DNA re-replication, Hoechst nuclear intensity, 48 h; note: nearly all actives have a fitted effect of over 50% in size
SW480 rereplic: A quantitative high throughput screen for small molecules that induce DNA re-replication in SW480 colon adenocarcinoma cells; SW480 DNA re-replication, Hoechst DNA content imaging, 48 h; Potency, µM (highest dose often 46.1 µM), usual class: activators; actives 1.8% (n = 340,000); AID 624297, 2012; note: nearly all actives have a fitted effect of over 55% in size
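Quantitative HTS format with DMSO vehicle controls; 48 hr drug incubation at 37 C, then 40 min Hoechst staining and scanning imager measurement at 405 nm excitation.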
Of the large screens only hits and unclear results are named; the others gave an inactive call. Calls come from the whole dose curve; as a rule, active = well fitted curve in the direction sought with a large enough effect; inconclusive = small, poorly fitted or top-dose-only effect, or another doubt; inactive = no such curve, though single readings can be large; an effect the other way counts as inactive or inconclusive.

CC(C)c1nc2ccccn2c1NC1CCCCC1	VP16 counter inconclusive, RORg inh 5µM
COc1cccc(-c2c(C(=O)N/N=C/c3cccs3)nnn2-c2nonc2N)c1	VP16 counter 10µM, RORg inh 7.1µM, MCF10A rereplic inconclusive
COC(=O)C1=C(Nc2ccc(C)cc2)C=C(C)C(C(=O)OC)C1c1ccc(OC)cc1 (stereo unspecified)	RORg inh inconclusive, MCF10A rereplic inconclusive, SW480 rereplic 14.6µM
O=C(O)CCc1ccc(-c2ccc(Br)cc2)o1	VP16 counter inconclusive, RORg inh inconclusive, ELG1 repair inh inconclusive, MCF10A rereplic inconclusive, SW480 rereplic 5.8µM
Cc1ccc(C(=O)NC(=C(Cl)Cl)S(=O)(=O)c2ccc(Cl)cc2)cc1	VP16 counter inconclusive, RORg inh inconclusive, MCF10A rereplic inconclusive, SW480 rereplic inconclusive
CCOc1cccc(C(=O)Nc2ccc(S(=O)(=O)Nc3cc(C)on3)cc2)c1	none
O=C(NCCN1CCOCC1)C(=O)NCC1OCCN1S(=O)(=O)c1ccccc1 (stereo unspecified)	none
CC(Oc1cccc(Cl)c1)C(=O)Nc1ccccc1N1CCCCC1 (stereo unspecified)	MCF10A rereplic inconclusive (no result: VP16 counter, RORg inh)
Cc1ccc(-c2c[n+](CC(=O)c3cccs3)c3n2CCC3)cc1	ELG1 repair inh inconclusive
CC1=NN(C(N)=S)C(=O)C1N=Nc1cccc([N+](=O)[O-])c1 (stereo unspecified)	VP16 counter 1.6µM, RORg inh 0.5µM, ELG1 repair inh inconclusive, MCF10A rereplic inconclusive
O=C(NC(=S)Nc1ccccc1)c1cccs1	VP16 counter 8.9µM, RORg inh 5µM, ELG1 repair inh inconclusive, MCF10A rereplic inconclusive
Cn1cc(/C=N\NC(=O)c2cccs2)c2ccccc21	VP16 counter inconclusive, RORg inh 8.9µM, ELG1 repair inh inconclusive, MCF10A rereplic inconclusive
COc1ccccc1C(=O)N/C(=C\c1cn(S(=O)(=O)N(C)C)c2ccccc12)C(=O)N1CCOCC1	none
CCOC(=O)C(CC)Sc1nc2c(c(=O)[nH]c(=O)n2C)n1CCc1ccccc1 (stereo unspecified)	ELG1 repair inh 8.2µM
CN(Cc1ccccc1)C(=O)Nc1ccc(Cl)cc1	none (no result: VP16 counter, RORg inh, ELG1 repair inh)
N#CCCn1cc(C(=O)Nc2ccccc2Br)c(-c2cccs2)n1	MCF10A rereplic inconclusive, SW480 rereplic inconclusive
Cn1c(-c2ccccc2)cnc1SCC(=O)N1CCCc2ccccc21	VP16 counter inconclusive, RORg inh inconclusive
Cc1ccccc1NC(=S)Nc1ccc(Br)cc1	VP16 counter 11µM, RORg inh 11µM
COCCCNC(=O)c1c(N)n(/N=C/c2cccnc2)c2nc3ccccc3nc12	ELG1 repair inh inconclusive, MCF10A rereplic inconclusive, SW480 rereplic inconclusive
COCC(C)N1C(=O)Cc2c1nc(N)c1c(N)nc(N3CCN(c4ccccc4F)CC3)c(C#N)c21 (stereo unspecified)	ELG1 repair inh 21µM, MCF10A rereplic 12µM, SW480 rereplic inconclusive
O=C(NCC(c1cccs1)N1CCOCC1)c1cc(S(=O)(=O)N2CCOCC2)ccc1Cl (stereo unspecified)	none (no result: VP16 counter, RORg inh, ELG1 repair inh)
OCCN1CCN(c2nc(NCc3ccco3)c3ccccc3n2)CC1	MCF10A rereplic inconclusive, SW480 rereplic inconclusive
COc1cc(CNS(=O)(=O)c2ccc3c(c2)CC(C)N3C(=O)C2CCC2)cc(OC)c1OC (stereo unspecified)	VP16 counter 6.3µM
Cn1nc(C(=O)NC2CCCN(Cc3ccccc3F)C2)c2ccccc2c1=O (stereo unspecified)	none
O=C(NC(O)C(=O)c1ccccc1)c1ccccn1 (stereo unspecified)	none
Cc1ccccc1NC(=O)CSc1nnc(NC(=O)c2ccco2)s1	none
O=C(Nc1ccc(Br)cn1)c1ccc(Br)s1	VP16 counter inconclusive, ELG1 repair inh inconclusive, MCF10A rereplic 18µM, SW480 rereplic 8.2µM
COc1ccc(CNS(=O)(=O)c2ccc3c(c2)CCN3C(=O)C2CC2)cc1	VP16 counter 16µM, ELG1 repair inh inconclusive
COc1ccc(NC(=O)c2cc(S(=O)(=O)Nc3ccc(OC)cc3)cs2)cc1	VP16 counter 11µM, ELG1 repair inh inconclusive
CC(=O)c1cccc(NC(=O)C2CCCN(S(=O)(=O)c3cccc4cccnc34)C2)c1 (stereo unspecified)	ELG1 repair inh 16µM
CCCOC(=O)c1ccc2c(c1)C(=O)N(c1ccccc1)C2=O	MCF10A rereplic inconclusive, SW480 rereplic 16.4µM
Cc1ccc(/C=C/C(=O)c2ccccc2O)cc1	ELG1 repair inh inconclusive, MCF10A rereplic inconclusive, SW480 rereplic inconclusive
CCOc1ccc(C2C(C(=O)OC)=CN(CCOC)C=C2C(=O)OC)cc1	SW480 rereplic inconclusive
Cc1cc(C)c(O)c(-c2cc(C(=O)Nc3ccc(S(=O)(=O)N4CCOCC4)cc3)[nH]n2)c1	VP16 counter inconclusive, RORg inh inconclusive, ELG1 repair inh 21µM, MCF10A rereplic inconclusive, SW480 rereplic inconclusive
CCc1ccc(CNC(=O)C2CCCN(S(=O)(=O)N(CC)c3ccccc3)C2)cc1 (stereo unspecified)	MCF10A rereplic inconclusive
CCCCN(C)CCOc1ccccc1OCC	none
CCOc1ccccc1NC(=O)C(=O)CC(=O)c1ccc(OC)cc1	VP16 counter 4µM, RORg inh 6.3µM, ELG1 repair inh inconclusive
Cc1cccc(NC(=O)c2cc3ccccc3o2)c1	VP16 counter 6.3µM, ELG1 repair inh inconclusive
CCc1c(C(C)=O)oc2ccc3c(C)cc(=O)oc3c12	none
Cn1ccnc1COc1ccc(C=O)cc1	RORg inh inconclusive
COc1ccccc1C1(O)C(=O)Nc2ccc(C)cc21 (stereo unspecified)	none
Cc1cccc(C)c1NC(=O)CN(C)C(=O)c1ccc2nc[nH]c2c1	none (no result: VP16 counter, RORg inh)
COCCN(C(=O)COC(=O)CCOc1ccccc1)c1c(N)n(Cc2ccccc2)c(=O)[nH]c1=O	none (no result: VP16 counter, RORg inh)
C[C@@H]1C(c2cccc(Cl)c2)=NN(c2ccc(Br)cc2)[C@H]1C(=O)N1CCOC1=O	MCF10A rereplic inconclusive, SW480 rereplic 3.3µM
Cc1ccccc1NC(=S)N(Cc1cccnc1)Cc1ccccc1Cl	RORg inh 2.2µM
Cc1[nH]n(-c2ccccc2)c(=O)c1C=Nc1cccc2cccnc12	VP16 counter 0.63µM, RORg inh 0.63µM, ELG1 repair inh inconclusive, SW480 rereplic inconclusive
CCOc1ccc(NCC(=O)Nc2ccc(Cl)cc2C)cc1	MCF10A rereplic inconclusive, SW480 rereplic inconclusive
